# Source: PubChem BioAssay AID2732 (Emory University Molecular Libraries Screening Center, 2010)
# “And” between values parts separate entries of the source, which are not always exact repeats. Equal entries are not always repeated. The campaign covered roughly 220,000 compounds. About 8,200 (3.7%) were called active.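 Rule for the calls: active = compounds that reduced the stress-induced luciferase reporter signal by more than about 70% of percent inhibition (limit read from the data); inactive = the rest.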 This excerpt belongs to a sample that is enriched for actives. Where a structure was tested more than once in an assay, its records may differ in their call.
# Test: blockers of ER-stress CHOP reporter expression – cell-based, unfolded protein response, luciferase reporter, primary screen (AID 2732);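 note: 0% = tunicamycin plus vehicle and 100% = wells without tunicamycin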
# Conditions: CHO-K1 CHOP-promoter luciferase, tunicamycin-induced, 15-18 h; at 10 µM; stronger effect = higher value
row,SMILES,inhibition
1,CC(NC(=O)c1cc(-c2ccccc2)on1)c1ccccc1 (configuration not stated),58.1% (inactive)
2,CCN1CCN(c2nc(Nc3cc(OC)ccc3OC)nc(Nc3cc(OC)ccc3OC)n2)CC1,-5.76% (inactive)
3,O=C(Cc1c(F)cccc1Cl)Nc1ncc([N+](=O)[O-])s1,9.25% (inactive)
4,Cc1cccc(NC(=O)c2sc3nc4c(c(-c5ccco5)c3c2N)CCC4)c1,34.4% (inactive)
5,COc1cccc(N2C(=O)CC(N3CCc4ccccc4C3)C2=O)c1 (configuration not stated),-8.87% (inactive)
6,CCc1ccc(Nc2ncc3c(n2)CC(c2ccco2)CC3=O)cc1 (configuration not stated),78.5% (active)
7,Cc1cc(N2CCN(C)CC2)nc2ccc(NC(=S)N3CCOCC3)cc12,2.29% (inactive)
8,Cc1cc(C)cc(NS(=O)(=O)c2ccc(F)cc2)c1,10.9% (inactive)
9,N/C(=N\OC(=O)Nc1ccccc1)c1ccno1,-5.09% (inactive)
10,Brc1ccc(-c2nn[nH]n2)cc1,6.83% (inactive)
11,Fc1cccc2ncnc(OCc3ccccc3)c12,-2.5% (inactive)
12,Cc1ccc(-c2cn3cc([N+](=O)[O-])ccc3n2)cc1,54.5% (inactive)
13,Clc1ccc(Cc2nnc(-c3cccs3)o2)cc1,-8.41% (inactive)
14,O=C(CCS(=O)(=O)c1ccccc1Cl)Nc1ccc(S(=O)(=O)Nc2ncccn2)cc1,3.66% (inactive)
15,CC(C)(O)C#Cc1ccc(C(=O)N2CCC(C(N)=O)(N3CCCCC3)CC2)cc1,20.2% (inactive)
16,c1ccc2c(NC3C4CC5CC(C4)CC3C5)nc(N3CCOCC3)nc2c1 (configuration not stated),83.1% (active)
17,CCNCc1cc2cc(C)ccc2[nH]c1=O,-7.23% (inactive)
18,COc1ccc2cc1Oc1ccc(cc1)C[C@H]1c3cc(c(OC)cc3CCN1C)Oc1c(O)c(OC)cc3c1[C@H](C2)N(C)CC3,-41.5% (inactive)
19,CC(=O)NC(C)c1nc2ccccc2n1Cc1ccccc1F (configuration not stated),-2.56% (inactive)
20,N#C/C(=C/c1ccc(-c2ccccc2[N+](=O)[O-])o1)C(=O)NCCN1CCCCC1,22.9% (inactive)
21,OCCNc1nc2ccccc2n1-c1ncnc2sc3c(c12)CCC3,74.4% (active)
22,O=C(c1ccc(Cl)cc1)N1N=C(c2ccccn2)CC1(O)C(F)(F)F (configuration not stated),6.12% (inactive)
23,COc1ccc(CCNC(=O)C(Sc2ccccn2)c2ccccc2)cc1OC (configuration not stated),6.29% (inactive)

row,SMILES,inhibition
1,Cc1ccc(/C=C/C(=O)O)cc1S(=O)(=O)N1CCC(Cc2ccccc2)CC1,-11.4% (inactive)
2,Cc1ccc(C(=O)N/C(=C\c2ccco2)C(=O)NC2CCS(=O)(=O)C2)cc1 (configuration not stated),10.1% (inactive)
3,Cc1ccc(-c2nnn(CC(=O)N(Cc3ccco3)C(C(=O)NC(C)(C)C)c3ccncc3)n2)o1 (configuration not stated),6.52% (inactive)
4,Oc1ccc(/C=N/Nc2nc(-c3ccccc3F)nc3ccccc23)c(O)c1,57.6% (inactive)
5,O=C(CN1CCN(S(=O)(=O)c2ccc(F)cc2)CC1)Nc1ccccc1F,14.5% (inactive)
6,O=C(NCc1cccnc1)Nc1cccc(NC(=O)NCc2cccnc2)c1F,7.4% (inactive)
7,Cc1cc(F)ccc1NC(=O)C(C)n1c2ccccc2c2nc(=O)cc(C)n21 (configuration not stated),-2.79% (inactive)
8,CC1=CC(C)(C)NC(=S)N1NC(=O)c1ccccc1Cl,-2.87% (inactive)
9,Cc1cccc(C)c1NC(=O)CSc1ccc([N+](=O)[O-])cn1,-10.4% (inactive)
10,CC(C)Oc1ccc(CCC(=O)NNC(=S)NCc2ccccc2)cc1,6.72% (inactive)
11,Cc1ccc(C(=O)N(CN2CCCC2=O)c2ccc(F)cc2)cc1,-13.1% (inactive)
12,C=C(C)COc1ccc(-c2n[nH]c(C)c2-c2ccccc2)c(O)c1,112% (active)
13,C=CCn1c(-c2ccc(Cl)cc2)ccc(C#N)c1=O,82.2% (active)
14,CC(C)c1cc(CN2CCOCC2)cc(C(C)C)c1O,-5.16% (inactive)
15,O=C(Cn1cnc2c(nnn2Cc2ccc(F)cc2)c1=O)NCc1ccc2c(c1)OCO2,37.3% (inactive)
16,Cc1ccc(NC(=O)Nc2cc(-c3ccccc3)nn2C)cc1Cl,7.85% (inactive)
17,O=C(Cn1c(=O)n(Cc2ccco2)c(=O)c2ccccc21)NCC1CCCO1 (configuration not stated),19% (inactive)
18,CCC1(C)Cc2c(sc3nc(SC)[nH]c(=O)c23)CO1 (configuration not stated),10% (inactive)
19,Cc1ccc(NC(=O)/C(=C\c2ccccc2)NC(=O)c2ccco2)cc1,10.2% (inactive)
20,Cc1ccc(Cn2c(NC(=O)c3ccco3)nc3ccccc32)cc1,80.3% (active)
21,Oc1ccc(N=Cc2sc3ccccc3c2Cl)cc1,81.8% (active)
22,CC(C)C(c1nnnn1Cc1ccccc1)N1CCC(C(N)=O)CC1 (configuration not stated),76.1% (active)
23,Cc1ccccc1-c1n[nH]c(=S)n1C,-13.1% (inactive)

row,SMILES,inhibition
1,O=c1c2cc(-c3ccccc3)sc2nc2n1N=C(c1cccs1)CS2,-4.25% (inactive)
2,Cc1ccc(-c2noc(CSc3nnnn3-c3ccccc3)n2)cc1,70.7% (active)
3,O=C(CCNc1n[nH]c(=O)[nH]c1=O)N/N=C\c1ccc(Br)cc1,-14.4% (inactive)
4,CCc1c(C)sc(NC(=O)c2ccc(Br)o2)c1C(=O)OC,88.9% (active)
5,COc1ccc(C(=O)N/N=C(\C)CC(=O)Nc2ccc(Cl)cn2)cc1,4.2% (inactive)
6,O=C(CSc1nnc2n1CCCN2)c1ccccc1,-11.1% (inactive)
7,O=S(=O)(Nc1n[nH]c(C(F)(F)F)n1)c1ccccc1,11.6% (inactive)
8,COC(=O)c1c(C)oc(C)c1S(=O)(=O)Nc1ccc(C(C)C)cc1,8.63% (inactive)
9,C=CCC1(C#N)C(=S)NC(C)=C(C(=O)OCC)C1c1ccccc1 (configuration not stated),8.99% (inactive)
10,CN1CCc2ccccc2C1Cc1ccccc1NC(=O)c1sc2ccccc2c1Cl (configuration not stated),24.9% (inactive)
11,CCCCOC(=O)c1ccc(N2C(=O)CC(N3CCN(C/C=C/c4ccccc4)CC3)C2=O)cc1 (configuration not stated),81.1% (active)
12,CCO[C@@H]1OC(C(=O)NC2CC2)=C[C@H](C)[C@H]1CCCO,0.64% (inactive)
13,CC(=O)Oc1ccccc1C(=O)Nc1ncc([N+](=O)[O-])s1,72.1% (active)
14,CCCCC(CC)CNC(=O)C(=O)C1C(=O)Nc2ccccc21 (configuration not stated),86.7% (active)
15,Cc1ccc(-c2nc(CS(=O)CC(=O)N3CCN(c4ncccn4)CC3)c(C)o2)cc1 (configuration not stated),44.5% (inactive)
16,COc1ccccc1N(C)S(=O)(=O)c1ccc(C(=O)NC2CCCCCC2)cc1,19.2% (inactive)
17,Cc1onc(-c2ccccc2)c1C(=O)N=C(N)c1ccc(Cl)cc1,6.38% (inactive)
18,COc1ccc(CCNC(=O)C(=O)Nc2ccc3nc4n(c(=O)c3c2)CCCCC4)cc1OC,8.36% (inactive)
19,Cc1ccc(N/C(N)=N/c2nc(C(F)(F)F)cc(C(F)(F)F)n2)cc1,92.5% (active)
20,CCCCCC(=O)NC(=S)NNC(=O)c1ccc([N+](=O)[O-])cc1,26.4% (inactive)
21,COc1ccc(/C=N/NC(=O)c2ccccc2)cc1OS(=O)(=O)c1ccccc1,7.47% (inactive)
22,Cc1cccc(OCCCC(=O)Nc2ccc(S(=O)(=O)N3CCCC3)cc2)c1,89% (active)
23,COCCCNC(=O)C1CCN(c2ccc(N3CCOCC3)nn2)CC1,-10.8% (inactive)

row,SMILES,inhibition
1,O=C(Nc1ccc(S(=O)(=O)N2CCOCC2)cc1)c1ccc2ncsc2c1,2.87% (inactive)
2,COc1ccc(-c2csc(Nc3ccccn3)n2)cc1,-4.38% (inactive)
3,CCOC(=O)c1c(CC(C)C)csc1/N=C/C1=C(O)CCCC1=O,24.8% (inactive)
4,O=C(Nc1ccnc(-c2ccncc2)n1)c1cccs1,10.6% (inactive)
5,COC(=O)c1noc(C)c1-c1ccnn1C(=O)c1ccc(Cl)cc1,-0.96% (inactive)
6,CCOC(=O)c1ccc2c(c1)nc(SCC(=O)NC(C)C)n2CC,76% (active)
7,CN(C)CCOc1ccc(Cl)cc1C(C)(C)C,-2.87% (inactive)
8,CC(C)c1ccc2c(c1)c(SC(C)(C)C)c(CC(C)(C)C(=O)O)n2Cc1ccc(Cl)cc1,-15.8% (inactive) and 96.6% (active)
9,COc1cc(C2C(C#N)=C(C)NC3=C2C(=O)CC(C)(C)C3)ccc1O (configuration not stated),49.1% (inactive)
10,S=c1[nH]nc(-c2cc(-c3ccsc3)n[nH]2)n1-c1ccccc1,0.59% (inactive)
11,CSc1nc(C)nc(C2CC2)c1C#N,15.9% (inactive)
12,O=C(CSc1ccc(/C=N/NC(=O)c2cccc(F)c2)o1)Nc1ccccc1,-10.9% (inactive)
13,C=CC1C(OC2OC(CO)C(O)C(O)C2O)OC=C(C(=O)OC)C1CC1CC(=O)CC(CC(=O)CCc2ccc(O)cc2)O1 (configuration not stated),7.57% (inactive)
14,Cc1ccc(C)c2[nH]c(=O)c(CN(Cc3cccnc3)C(=S)NCc3ccco3)cc12,2.47% (inactive)
15,Cc1ccc(Nc2nc(-c3ccc(O)cc3O)cs2)nc1,88.9% (active)
16,Cc1ccc(OCC(=O)c2cc(C)n(Cc3ccco3)c2C)c([N+](=O)[O-])n1,31% (inactive)
17,CCOC(=O)c1cnc(SCc2nc(N)nc(Nc3ccc(OC)cc3)n2)nc1N,27.6% (inactive)
18,CCOC(=O)CSc1ccccn1,-0.03% (inactive)
19,Cn1nccc1NC(=O)Nc1ccc(OC(F)(F)F)cc1,0.64% (inactive)
20,C=CCN(CC=C)S(=O)(=O)c1ccc(C(=O)Nc2nc3c(s2)CCc2ccccc2-3)cc1,71% (active)
21,COC(=O)CNS(=O)(=O)c1ccc(OC)cc1,3.65% (inactive)
22,COc1ccc2[nH]c(=S)cc(C)c2c1,-0.1% (inactive)
23,CCCCOc1ccc(CON(C(C)=O)C(C)=O)cc1Cl,10.1% (inactive)
